Source: PubChem BioAssay (Tox21)
Several values for one entry are separate records, joined by “and”; a condition that tells them apart may be missing. Equal values may be shown once. Results filed as inconclusive are left out. Entries that show only a call come without a potency. Some structures have more than one record in an assay (separate samples or runs), and their calls can disagree. Activity calls are given as the source filed them. Unless noted, calls come from the whole dose curve.

Columns and labels:
[1] = Nuclear factor erythroid 2-related factor 2/antioxidant responsive element (Nrf2/ARE) small molecule agonists: qHTS cell viability counter screen in human keratinocytes (AID 1919968; active = well fitted curve in the direction sought with a large enough effect in the repeat runs; an effect the other way counts as inactive or inconclusive; note: nearly all actives have a fitted effect of over 55% in size; note: potency is the fitted concentration of half-maximal effect)
Summary of the method: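 HaCaT ARE reporter line, 1,500 cells/well; 5 h settle, 37 C/5% CO2; cpd in DMSO pinned; 23 h exposure; CellTiter-Fluor, 1 h; fluorescence.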

[2] = molecular target: KiSS-1 receptor (Homo sapiens) (UniProt Q969F8); test: Human kisspeptin (KISS1R) small molecule agonists, calcium flux assay in KISS1R-HEK293 cells (AID 1920064; active = well fitted curve in the direction sought with a large enough effect in the repeat runs; an effect the other way counts as inactive or inconclusive)
KiSS-1 receptor (Homo sapiens), sequence (Q969F8 whole entry, looked up): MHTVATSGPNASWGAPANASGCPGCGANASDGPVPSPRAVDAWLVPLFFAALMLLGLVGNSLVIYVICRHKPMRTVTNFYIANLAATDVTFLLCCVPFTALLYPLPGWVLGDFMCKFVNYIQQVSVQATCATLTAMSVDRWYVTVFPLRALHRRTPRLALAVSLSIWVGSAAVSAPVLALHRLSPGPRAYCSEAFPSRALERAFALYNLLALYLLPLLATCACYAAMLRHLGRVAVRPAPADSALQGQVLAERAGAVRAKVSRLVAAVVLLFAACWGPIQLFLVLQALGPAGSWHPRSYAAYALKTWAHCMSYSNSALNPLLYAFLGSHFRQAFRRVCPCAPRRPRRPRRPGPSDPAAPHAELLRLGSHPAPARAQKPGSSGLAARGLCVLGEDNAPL
Summary of the method: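 Stable human KISS1R HEK293 line; 18 h plating, 37 C/5% CO2; calcium dye 1 h 37 C; compound pin transfer; kinetic fluorescence Ex/Em 480/540, 3 min.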

[3] = G protein-coupled receptor (GPCR) small molecule agonists, calcium flux assay: HEK293 wild type cell line counter screen (AID 1920065); note: potency is the fitted concentration of half-maximal effect
Summary of the method: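 Kinetic fluorescence at Ex/Em 480/540, recorded every second over 3 min, served as the read-out after compound addition. Each compound was tested at 15 concentrations in triplicate on cells pre-loaded with calcium dye for 1 h.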

[4] = p53 small molecule agonists, cell-based qHTS assay with human liver microsomes (AID 1963577);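 note: p53 response element beta-lactamase reporter cells with liver microsomes plus NADPH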
Summary of the method: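 HLM-supplemented p53RE-bla reporter assay: 16 h compound exposure at 37 C, microsomes and NADPH each 0.5 mg/mL final, read by fluorescence intensity.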

[5] = p53 small molecule agonists, cell-based qHTS assay with human liver microsomes: qHTS cell viability counter screen (AID 1963579); note: nearly all actives have a fitted effect of over 45% in size; note: potency is the fitted concentration of half-maximal effect
Summary of the method: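 Viability of p53RE-bla cells is measured as CellTiter-Glo luminescence following a 16 h, 37 C incubation with compound, liver microsomes from human donors and NADPH.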

[6] = p53 small molecule agonists, cell-based qHTS assay with rat liver microsomes: qHTS cell viability counter screen (AID 1963580); note: nearly all actives have a fitted effect of over 45% in size; note: potency is the fitted concentration of half-maximal effect
Summary of the method: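 In HCT-116 cells carrying a p53 response element-bla reporter, compounds were metabolically activated in situ by rat liver microsomes with NADPH over 16 h. Cell ATP content then served as the cytotoxicity measure.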

[7] = p53 small molecule agonists, cell-based qHTS assay: qHTS cell viability counter screen (AID 1963581); note: nearly all actives have a fitted effect of over 45% in size; note: potency is the fitted concentration of half-maximal effect
Summary of the method: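 HCT-116 p53RE-bla cells, 4,000/well, plated 5 h before compound pin transfer; 16 h at 37 C; bla substrate 2 h RT; then CellTiter-Glo, 30 min RT, luminescence.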

[8] = p53 small molecule agonists, cell-based qHTS assay (AID 1963582; active = well fitted activation curve with a large enough effect in the signal ratio in the repeat runs, not every such curve was filed as active; the % refers to the signal ratio)
Summary of the method: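 Reporter line: p53RE-bla. Pre-incubation 5 h, 37 C, 5% CO2; compound (DMSO, pin tool) 16 h, 37 C; B/G FRET substrate 2 h RT; fluorescence intensity read.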

[9] = molecular target: 5-hydroxytryptamine receptor 2A (Homo sapiens) (UniProt P28223); test: 5-hydroxytryptamine receptor 2A (HTR2A) small molecule antagonists, cell-based qHTS assay (AID 1963586); note: nearly all actives have a fitted effect of over 45% in size; note: potency is the fitted concentration of half-maximal effect
5-hydroxytryptamine receptor 2A (Homo sapiens), sequence (P28223 whole entry, looked up): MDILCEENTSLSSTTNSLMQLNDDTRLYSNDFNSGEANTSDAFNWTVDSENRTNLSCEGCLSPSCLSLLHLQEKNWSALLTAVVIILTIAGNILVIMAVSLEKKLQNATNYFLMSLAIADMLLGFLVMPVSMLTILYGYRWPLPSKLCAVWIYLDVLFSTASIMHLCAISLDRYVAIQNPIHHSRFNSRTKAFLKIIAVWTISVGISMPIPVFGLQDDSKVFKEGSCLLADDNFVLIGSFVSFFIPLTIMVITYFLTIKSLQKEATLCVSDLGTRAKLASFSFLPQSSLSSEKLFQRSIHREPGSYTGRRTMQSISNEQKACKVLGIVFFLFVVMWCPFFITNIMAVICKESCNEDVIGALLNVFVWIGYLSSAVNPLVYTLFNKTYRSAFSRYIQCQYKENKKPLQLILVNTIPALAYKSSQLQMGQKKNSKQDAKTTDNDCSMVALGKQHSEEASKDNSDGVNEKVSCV
Summary of the method: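 Antagonist-mode intracellular calcium assay: DOI (4 nM) added after 5 min compound pre-incubation at room temperature to dye-loaded HTR2A-CHO cells. Fluorescence followed for 3 min, sampled every second.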

[10] = molecular target: Muscarinic acetylcholine receptor M1 (Homo sapiens) (UniProt P11229); test: Cholinergic receptor muscarinic 1 (CHRM1) small molecule antagonists, cell-based qHTS assay (AID 1963588); note: nearly all actives have a fitted effect of over 40% in size; note: potency is the fitted concentration of half-maximal effect
Muscarinic acetylcholine receptor M1 (Homo sapiens), sequence (P11229 whole entry, looked up): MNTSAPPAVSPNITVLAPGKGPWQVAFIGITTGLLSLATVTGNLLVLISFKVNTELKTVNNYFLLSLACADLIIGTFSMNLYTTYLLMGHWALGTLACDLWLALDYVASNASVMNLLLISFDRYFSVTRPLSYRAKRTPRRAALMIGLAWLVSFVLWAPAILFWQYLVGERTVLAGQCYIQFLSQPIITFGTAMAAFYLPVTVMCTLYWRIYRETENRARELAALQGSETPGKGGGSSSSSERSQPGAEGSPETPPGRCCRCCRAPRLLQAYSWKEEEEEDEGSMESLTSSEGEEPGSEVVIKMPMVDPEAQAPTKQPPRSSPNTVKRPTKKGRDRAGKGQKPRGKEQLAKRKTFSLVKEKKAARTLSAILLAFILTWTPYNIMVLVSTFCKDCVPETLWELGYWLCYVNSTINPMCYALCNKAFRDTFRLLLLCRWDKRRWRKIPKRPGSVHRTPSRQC
Summary of the method: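 CHRM1-CHO calcium-flux assay, antagonist mode. Cells were seeded 18 h, dye-loaded 1 h at 37 C and given compound for 5 min at RT, then acetylcholine was added at 50nM. FDSS fluorescence was read 3 min; 15 concentrations, three runs.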

[11] = cAMP Responsive Elements (CRE) small molecule agonists, cell-based qHTS assay (AID 1963590)
Summary of the method: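 HEK 293T CRE-bla, 2,000 cells/well, 18 h preincubation 37 C/5% CO2; cpds (DMSO) pinned, 3 h; LiveBLAzer B/G FRET substrate, 2 h RT.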

[12] = cAMP Responsive Elements (CRE) small molecule antagonists, cell-based qHTS assay (AID 1963591; active = well fitted inhibition curve with a large enough effect in the signal ratio in the repeat runs, not every such curve was filed as active; the % refers to the signal ratio; note: potency is the fitted concentration of half-maximal effect)
Summary of the method: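 Beta-lactamase reporter read by FRET substrate (LiveBLAzer B/G) after 2 h at room temperature. CRE-bla HEK293T cells had received compound plus 0.25 uM (final) NKH477 for 3 h at 37 °C.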

[13] = molecular target: Beta-2 adrenergic receptor (Homo sapiens) (UniProt P07550); test: Adrenergic beta2 receptor (ADRB2) small molecule antagonists, cell-based qHTS assay (AID 1963592); note: nearly all actives have a fitted effect of over 50% in size; note: potency is the fitted concentration of half-maximal effect
Beta-2 adrenergic receptor (Homo sapiens), sequence (P07550 whole entry, looked up): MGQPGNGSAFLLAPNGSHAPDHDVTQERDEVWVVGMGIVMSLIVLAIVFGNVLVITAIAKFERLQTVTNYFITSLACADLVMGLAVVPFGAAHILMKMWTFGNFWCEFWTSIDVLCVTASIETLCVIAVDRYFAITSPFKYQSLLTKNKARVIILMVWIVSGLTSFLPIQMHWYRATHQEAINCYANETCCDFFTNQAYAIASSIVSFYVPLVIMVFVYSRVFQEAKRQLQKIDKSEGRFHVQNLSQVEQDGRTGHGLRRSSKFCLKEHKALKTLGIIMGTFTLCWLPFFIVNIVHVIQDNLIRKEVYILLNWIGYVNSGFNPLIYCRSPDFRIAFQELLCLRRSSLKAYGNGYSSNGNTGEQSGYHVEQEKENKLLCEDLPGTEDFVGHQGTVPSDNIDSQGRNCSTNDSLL
Summary of the method: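 Cells (CHO, stable ADRB2 overexpression) incubated 18-20hr at 37C; compounds added from DMSO; agonist mix (1nM isoproterenol, 100uM IBMX, 25uM Ro-20-1724) added; 0.5hr RT; d2-cAMP and anti-cAMP-cryptate added; 1hr RT; 665/615 nm read.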

[14] = molecular target: Beta-2 adrenergic receptor (Homo sapiens) (UniProt P07550); test: Adrenergic beta2 receptor (ADRB2) small molecule agonists, cell-based qHTS assay (AID 1963593);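 note: CHO cells stably overexpressing human ADRB2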
Summary of the method: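 CHO cells stably over-expressing ADRB2 were plated overnight at 37C, then dosed with compounds plus a stimulation mix containing 100uM IBMX and 25uM Ro-20-1724 for 0.5hr at room temperature. cAMP was measured by HTRF competition, 1hr.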

[15] = molecular target: D(2) dopamine receptor (Homo sapiens) (UniProt P14416); test: Dopamine D2 receptor (DRD2) small molecule agonists, cell-based qHTS assay (AID 1963594); note: nearly all actives have a fitted effect of over 35% in size
D(2) dopamine receptor (Homo sapiens), sequence (P14416 whole entry, looked up): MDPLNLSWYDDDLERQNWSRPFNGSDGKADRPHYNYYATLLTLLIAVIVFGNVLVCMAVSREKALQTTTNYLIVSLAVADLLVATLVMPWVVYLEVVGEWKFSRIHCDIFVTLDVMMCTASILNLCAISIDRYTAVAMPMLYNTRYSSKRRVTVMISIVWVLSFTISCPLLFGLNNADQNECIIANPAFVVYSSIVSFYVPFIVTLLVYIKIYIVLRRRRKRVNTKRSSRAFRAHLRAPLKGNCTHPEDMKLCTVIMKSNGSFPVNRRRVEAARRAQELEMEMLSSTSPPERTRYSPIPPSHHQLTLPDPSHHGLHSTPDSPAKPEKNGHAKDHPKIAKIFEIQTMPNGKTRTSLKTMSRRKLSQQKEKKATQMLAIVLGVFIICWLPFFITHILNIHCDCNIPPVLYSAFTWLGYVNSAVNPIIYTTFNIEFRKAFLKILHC
Summary of the method: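 HEK293 cells stably expressing DRD2 were cultured 24 h at 37 C, then given Ro20-1724 (0.1 mM final) and compounds for 10 min at room temperature. NKH477 (200nM) was then added for 30 min. cAMP was read by HTRF.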

[16] = molecular target: D(2) dopamine receptor (Homo sapiens) (UniProt P14416); test: Dopamine D2 receptor (DRD2) small molecule antagonists, cell-based qHTS assay (AID 1963595; active = well fitted inhibition curve with a large enough effect in the signal ratio in the repeat runs, with a control signal flat; the % refers to the signal ratio; note: potency is the fitted concentration of half-maximal effect)
Summary of the method: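 Readout: HTRF cAMP, cAMP-d2 competing with cellular cAMP for anti-cAMP cryptate, read after 1 h. Cells: DRD2-HEK293. Conditions: 0.1 mM Ro20-1724, 12 nM quinpirole, 200 nM NKH477, 30 min RT.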

[17] = p53 small molecule agonists, cell-based qHTS assay with rat liver microsomes (AID 1963578)
Summary of the method: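 Quantitative HTS of the Tox21 10K library: p53RE-bla cells, rat liver microsomes plus NADPH at 0.5 mg/mL final each, 16 h at 37 C, beta-lactamase fluorescence detection.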

[18] = molecular target: 5-hydroxytryptamine receptor 2A (Homo sapiens) (UniProt P28223); test: 5-hydroxytryptamine receptor 2A (HTR2A) small molecule agonists, cell-based qHTS assay (AID 1963587); note: nearly all actives have a fitted effect of over 30% in size; note: potency is the fitted concentration of half-maximal effect
Summary of the method: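 HTR2A-CHO cells, plated 18 h at 37 C/5% CO2, dye-loaded 1 h at 37 C; compounds in DMSO added by pin tool (agonist mode). Intracellular calcium flux read as kinetic fluorescence on FDSS over 2 min at 1 s intervals.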

[19] = molecular target: Muscarinic acetylcholine receptor M1 (Homo sapiens) (UniProt P11229); test: Cholinergic receptor muscarinic 1 (CHRM1) small molecule agonists, cell-based qHTS assay (AID 1963589); note: nearly all actives have a fitted effect of over 35% in size
Summary of the method: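 Human M1 in stable CHO line; 18 h plating, 1 h dye load 37 C; cpd added (agonist mode); Ca2+ fluorescence kinetic read, 1 s intervals; 15 conc, 3 runs.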

[20] = molecular target: Gonadotropin-releasing hormone receptor (Homo sapiens) (UniProt P30968); test: Human gonadotropin-releasing hormone receptor (GnRHR) small molecule agonists, calcium flux assay in GnRHR-HEK293 cells (AID 1920063); note: nearly all actives have a fitted effect of over 35% in size
Gonadotropin-releasing hormone receptor (Homo sapiens), sequence (P30968 whole entry, looked up): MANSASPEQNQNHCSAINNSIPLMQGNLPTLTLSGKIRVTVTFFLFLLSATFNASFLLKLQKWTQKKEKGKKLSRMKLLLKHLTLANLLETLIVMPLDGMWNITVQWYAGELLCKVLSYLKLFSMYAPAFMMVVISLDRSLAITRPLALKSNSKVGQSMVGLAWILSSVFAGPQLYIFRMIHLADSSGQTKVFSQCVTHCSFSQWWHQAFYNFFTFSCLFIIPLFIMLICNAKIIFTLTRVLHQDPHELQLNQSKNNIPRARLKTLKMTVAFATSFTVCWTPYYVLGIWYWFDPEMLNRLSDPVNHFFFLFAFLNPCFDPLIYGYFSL
Summary of the method: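 GnRHR-HEK293, 1500 cells/well, 18 h 37 C/5% CO2; Ca dye 1 h 37 C; cpd pinned (DMSO), agonist mode; kinetic FL 480/540, 3 min, 1 s reads; 15 conc, n=3.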

Structure (SMILES) | Potency [1] | Potency [2] | Potency [3] | Potency [4] | Potency [5] | Potency [6] | Potency [7] | Potency [8] | Potency [9] | Potency [10] | Potency [11] | Potency [12] | Potency [13] | Potency [14] | Potency [15] | Potency [16] | Potency [17] | Potency [18] | Potency [19] | Potency [20]
O=S1(=O)CCCO1 | inactive | inactive | inactive | inactive | inactive | inactive | inactive | inactive | inactive | inactive | inactive | inactive | inactive | inactive | inactive | inactive | – | – | – | –
CC(CCO)CC(C)(C)C (stereo not drawn) | inactive | inactive | – | inactive | inactive | inactive | inactive | inactive | inactive | inactive | inactive | inactive | inactive | – | inactive | inactive | inactive | inactive | inactive | –
CN(C)CCOCCN(C)C | inactive | inactive | – | inactive | inactive | inactive | inactive | inactive | inactive | – | inactive | inactive | inactive | inactive | inactive | inactive | inactive | inactive | inactive | –
C[C@@H](O)[C@H]1C(=O)N2C(C(=O)O)=C(S[C@@H]3CN[C@H](C(=O)N(C)C)C3)[C@H](C)[C@H]12 | inactive | inactive | inactive | inactive | inactive | inactive | inactive | inactive | – | – | inactive | inactive | inactive | inactive | inactive | – | inactive | – | – | inactive
CCCCCCCCCCCC[N+](C)(C)Cc1ccccc1 | 23.9 µM (active) and 29.7 µM (active) and 11.9 µM (active) | inactive | inactive | – | 44.9 µM (active) and 49.7 µM (active) and 19.9 µM (active) | inactive | 49.7 µM (active) and 22.3 µM (active) | – | 1.3 µM (active) and inactive and 16.3 µM (active) | 1.02 µM (active) and 650 nM (active) | – | – | – | – | inactive | inactive and 59.2 µM (active) and 29.8 µM (active) | – | 48 µM (active) | inactive | –
Oc1c(Cl)cc(Cl)cc1Sc1cc(Cl)cc(Cl)c1O | 13.7 µM (active) and 31.1 µM (active) and 27.3 µM (active) | inactive | inactive | inactive | – | 20.5 µM (active) and 46.5 µM (active) and inactive | 36.4 µM (active) and inactive | inactive | – | – | – | inactive | 55.4 µM (active) and inactive | inactive | inactive | inactive | – | – | – | –
CCCCC(C=O)CC (stereo not drawn) | inactive | inactive | inactive | – | inactive | inactive | – | – | inactive | inactive | – | inactive | inactive | inactive | inactive | inactive | – | inactive | inactive | –
CC1CCC2CC1C2(C)C (stereo not drawn) | inactive | inactive | inactive | inactive | inactive | inactive | inactive | inactive | – | inactive | inactive | inactive | inactive | – | inactive | inactive | inactive | inactive | inactive | –
CN(N=O)C(=O)N[C@@H]1[C@@H](O)[C@H](O)[C@@H](CO)O[C@@H]1O | inactive | inactive | inactive | – | inactive | inactive | inactive | inactive | – | – | – | inactive | inactive | inactive | inactive | inactive | inactive | – | – | inactive
CCCC[P+](CCCC)(CCCC)CCCC | inactive | inactive | inactive | inactive | inactive | inactive | inactive | inactive | inactive | inactive | – | – | inactive | – | inactive | inactive | – | inactive | inactive | inactive
CCN(CC)C(=S)SSC(=S)N(CC)CC | 96.9 nM (active) and 99.2 nM (active) and 29.8 µM (active) | inactive | inactive and 25.1 µM (active) | – | – | – | – | – | – | – | inactive | 1.19 µM (active) | – | inactive | inactive | inactive | – | – | – | inactive
O=C(Cl)c1cccc(C(=O)Cl)c1 | inactive | inactive | inactive | inactive | – | inactive | inactive | – | inactive | inactive | inactive | inactive | inactive | – | inactive | inactive | inactive | inactive | inactive | inactive
O=C(O)c1cccnc1 | inactive | inactive | inactive | – | – | – | – | – | – | – | inactive | inactive | inactive | inactive | inactive | inactive | – | – | – | inactive
NC(=O)OCC(COC(N)=O)c1ccccc1 | inactive | – | inactive | inactive | inactive | inactive | inactive | inactive | inactive | inactive | inactive | inactive | inactive | inactive | inactive | – | inactive | inactive | inactive | inactive
O=NO | inactive | inactive | inactive | – | inactive | inactive | inactive | – | inactive | inactive | inactive | inactive | – | – | – | inactive | – | inactive | inactive | inactive
CCCCCCC=O | inactive | inactive | inactive | inactive | inactive | inactive | inactive | inactive | inactive | inactive | inactive | inactive | inactive | inactive | inactive | inactive | – | – | inactive | inactive
CC(=O)CC(c1ccccc1)c1c(O)c2ccccc2oc1=O (stereo not drawn) | inactive | inactive | inactive | – | inactive | inactive | inactive | – | – | – | inactive | inactive | – | inactive | inactive | inactive | – | – | – | –
CC(=O)c1ccccn1 | inactive | inactive | inactive | inactive | inactive | inactive | inactive | – | inactive | inactive | inactive | – | inactive | – | inactive | inactive | – | inactive | inactive | inactive
